Test results reported in PubChem BioAssay (Tox21).
Records with an inconclusive call do not appear. Values without a mark were called inactive. Calls follow the shape of the dose curve; as a rule, active = well fitted activation curve with a large enough effect in the signal ratio in the repeat runs (not every such curve was filed as active); inconclusive = weak or mixed curves, or effect the other way; inactive = flat fitted curve, though single readings scatter; the % refers to the signal ratio.

test: qHTS assay to identify small molecule agonists of the endoplasmic reticulum stress response signaling pathway (AID 1159516); details: ESRE-bla HeLa, ER stress beta-lactamase reporter, 5 h; series mostly up to 61 µM; activation: at the top concentration
Description: National Center for Advancing Translational Sciences [NCATS]
NIH Chemical Genomics Center [NCGC]
U.S. Environmental Protection Agency [EPA]
National Institutes of Environmental Health Sciences [NIEHS]
National Toxicology Program [NTP]
U.S. Food and Drug Administration [FDA]
Endoplasmic Reticulum (ER) plays an important role in cellular signaling, protein folding/maturation, stress response, lipid biosynthesis, calcium storage and release etc. Under stress conditions, proteins in ER misfold or unfold, and leading to the expression of ER stress responsive genes. ER stress has been associated with a variety of pathophysiological conditions such as cancer, inflammation, neurodegenerative diseases, diabetes, ischemic heart disease etc. To identify the compounds that induce ER stress response, an ER stress reporter cell line, CellSensor ESRE-bla HeLa (Life Technologies, Carlsbad, CA) containing a beta-lactamase reporter gene under control of the Endoplasmic reticulum Stress Response Element (ESRE) was used to screen Tox21 10K compound library.
Tox21 Assay Protocol Summary:
ESRE-bla HeLa cells were dispensed at 1,500 cells/6 uL of assay medium per well into black wall/clear-bottom 1536-well plates using a Multidrop Combi (ThermoFisher Scientific, Waltham, MA) dispenser. After the assay plates were incubated at 37 C and 5% CO2 for an overnight, 23 nL of compounds dissolved in DMSO, positive controls or DMSO only was transferred to the assay plate by a Pintool station (Kalypsys, San Diego, CA). The assay plates were incubated at 37 C and 5% CO2 for 5 hr. One uL of LiveBLAzer B/G FRET substrate (Life Technologies) was added using a Flying Reagent Dispenser (Aurora Discovery, San Diego, CA) and the plates were incubated at room temperature for 2 hr. Fluorescence intensity (405 nm excitation, 460 nm and 530 nm emissions) was measured using an Envision plate reader (PerkinElmer, Shelton, CT).
% is scaled to controls: 0 for no effect and ±100 for the full control effect.

Row | SMILES | activation
1 | CCOc1nc2cccc(C(=O)O)c2n1Cc1ccc(-c2ccccc2-c2nn[nH]n2)cc1 | -1.15%
2 | CC(C)=CCCC(C)CC=O (stereo not given) | -0.505%
3 | CC(=O)Nc1ccc(/C=N/NC(N)=S)cc1 | 1.06%
4 | CC(Cc1cccc(C(F)(F)F)c1)NCCOC(=O)c1ccccc1 (stereo not given) | 0.045%
5 | Cc1cc(O)ccc1N | -6.44% [at 78.8 µM]
6 | CCCCOC(=O)c1ccccc1C(=O)OCC(CC)CCCC (stereo not given) | -0.587%
7 | OCCC1CCCCN1 (stereo not given) | 0.106% [at 78.8 µM]
8 | CNS(=O)(=O)Cc1ccc2[nH]cc(CCN(C)C)c2c1 | 0.687%
9 | CCCCCCCCCCCCCCC1CO1 (stereo not given) | 1.13%
10 | CC(=O)/C=C/C1C(C)=CCCC1(C)C (stereo not given) | -1.66%
11 | O=C(O)/C=C/c1cnc[nH]1 | -3.81%
12 | c1ccc(CNCc2ccccc2)cc1 | 0.205%
13 | c1ccc(-c2nc[nH]c2-c2ccccc2)cc1 | -3.35%
14 | CC(C)(C)C1CCCCC1O (stereo not given) | 0.564%
15 | CC(=O)[C@@]1(O)CC[C@H]2[C@@H]3C[C@H](C)C4=CC(=O)CC[C@]4(C)[C@H]3CC[C@@]21C | -3.79%
16 | O=C1CCCCCO1 | 0.363% [at 78.8 µM]
17 | O=C(O)c1cn(C2CC2)c2cc(Cl)c(F)cc2c1=O | -2.21%
18 | C[C@@H](C1=C(CCN(C)C)Cc2ccccc21)c1ccccn1 | 0.345%
19 | C#CCOC(=O)[C@@H](C)Oc1ccc(Oc2ncc(Cl)cc2F)cc1 | 2.94%
20 | CC(C)(C)c1ccc(S)cc1 | 3.24%

Row | SMILES | activation
21 | CC[C@H](C)[C@@H](C(=O)O)n1sc2ccccc2c1=O | -1.45%
22 | CCOc1ccc2[nH]cc(C(=O)NCc3ccccc3)c(=O)c2n1 | 4.45%
23 | N#Cc1c(F)cccc1F | -2.31%
24 | CCCCOC(O)CC (stereo not given) | -1.57%
25 | CCOC(=O)C1=NN(c2ccccc2)C(=O)C1 | 0.131%
26 | O=C=NC1CCC(CC2CCC(N=C=O)CC2)CC1 (stereo not given) | -0.774%
27 | CN(C)CCCNCCCN | -1.48%
28 | CC(C)(C)c1ccc(OCC2CO2)cc1 (stereo not given) | 0.363% [at 78.8 µM]
29 | O=C(Nc1ccccc1)OCC(CN1CCCCC1)OC(=O)Nc1ccccc1 (stereo not given) | -1.13%
30 | CCN(CC)CCc1nc(-c2ccccc2)no1 | -0.372%
31 | CC(C)NCC(O)c1cc(O)cc(O)c1 (stereo not given) | -0.685%
32 | CCCCCCCCCC(=O)OCC | 0.789%
33 | CCCCCc1ccc(N)cc1 | 3.11%
34 | CCCCCCCCCCCCC(=O)O | -3.58% [at 78.8 µM]
35 | CC(C)NCC(O)COc1ccc(CC(N)=O)cc1 (stereo not given) | 1.19%
36 | Nc1ccc(C(=O)Nc2ccccc2N)cc1 | 5.29%
37 | CCCCCCc1ccc(N)cc1 | 8.23%
38 | O=C(O)C(c1ccc(Cl)cc1)c1ccc(Cl)cc1 | 10.3%
39 | O=S1(=O)N=C(O)c2ccccc21 | -0.85%
40 | COc1ccc([C@@H]2Sc3ccccc3N(CCN(C)C)C(=O)[C@@H]2OC(C)=O)cc1 | -1.94%
